Assay outcomes deposited in PubChem BioAssay by National Center for Advancing Translational Sciences (NCATS).
Rows were chosen to be rich in hits. Some 19% of all compounds tested hit in one or more screens of this group.
Pf growth 96h – inhibits malaria parasite growth, 96 h | P. falciparum luciferase reporter growth, 96 h | Potency, µM (titrated, usually from 28.7 µM), inactives show at the highest dose activity change, negative = inhibition, actives largely listed as inhibitors | hit rate 6.9% among 320,000 | AID 504834; further: potency means the concentration at half of the fitted maximal effect; on the % scale 0 is the no-effect control and ±100 the full control effect
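Readout is luminescence from an integrated firefly luciferase in P. falciparum. Red cells, 2% hematocrit and 0.05% parasitemia final, were cultured with compound through two parasite generations (96 hours) at 37 C, 5% CO2.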
Marburg entry inh – inhibitors of Marburg virus binding or cell entry | Potency, µM (highest dose often 37.8 µM), for inactives: top-dose activity change, negative = inhibition, actives largely listed as inhibitors | hit rate 1.8% among 300,000 | Marburg virus pseudotyped entry inhibition, cell reporter | AID 540276; calls by dose curve; tested in HEK293 cells; further: potency means the concentration at half of the fitted maximal effect; on the % scale 0 is the no-effect control and ±100 the full control effect
Shiga inhibitor – inhibitors of Shiga toxin in Vero cells. Vero cells, Shiga toxin protein synthesis inhibition reporter. inhibition, % at 38.7 µM. hit rate 9.2% among 290,000. AID 2315; in the data active means inhibition mostly above about 28%, no sharp cut-off; inactive means mostly below about 43%; further: 0% is about no effect
Lassa entry inh – Lassa virus entry inhibition; Lassa virus pseudotype entry inhibition, cell reporter; AID 540256; Potency, µM (series often up to 37.9 µM), for the others: at the highest dose activity change, negative = inhibition, usual class: inhibitors; hit rate 1.2% among 300,000; calls by dose curve; tested in HEK293 cells; further: potency means the concentration at half of the fitted maximal effect; on the % scale 0 is the no-effect control and ±100 the full control effect; nearly all actives have a fitted effect of over 50% in size
CHX counter – counter-screen for Shiga toxin inhibitors: cycloheximide protein synthesis inhibition; max response, %; hit rate 12% among 300,000; cell reporter, cycloheximide protein synthesis inhibition counterscreen; in the data active means max response mostly above about 13%, no sharp cut-off; inactive means mostly below about 14%; further: read at 38.3 µM for the half of the compounds with a filed dose; 0% is about no effect
Pf growth 48h – inhibits P. falciparum growth in the first generation, 48 h. hit rate 5.9% among 310,000. P. falciparum luciferase growth in erythrocytes, 48 h. Potency, µM (highest dose often 28.7 µM), for the others: at the top dose activity change, negative = inhibition, usual class: inhibitors; further: potency means the concentration at half of the fitted maximal effect; on the % scale 0 is the no-effect control and ±100 the full control effect
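Cell-based growth assay: transgenic P. falciparum expressing firefly luciferase, cultured in red cells within RPMI 1640 containing 0.5% w/v Albumax, 24 mM bicarbonate and gentamycin. A drop in luciferase activity indicates inhibition.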
* marks the source's active call; other numbers are inactive results; i = inactive; ? = inconclusive; nt = no result shown; [ ] = another dose, or the depositor's remark. Unless noted, the call rests on the fitted dose curve; in most records, active means well fitted inhibition curve with a large enough effect; inconclusive means small, poorly fitted or top-dose-only effect, or another doubt; inactive means no such curve, though single readings can be large or run the other way.

SMILES | Pf growth 96h | Marburg entry inh | Shiga inhibitor | Lassa entry inh | CHX counter | Pf growth 48h
CCOC(=O)c1c(C)[nH]c(C(=O)OCC(=O)NCCc2ccc(OCC)c(OCC)c2)c1C | ? | -1.2% | nt | -12.7% | nt | 13.1µM*
CC(C)(C)n1nnnc1C(c1cccs1)N(Cc1cccnc1)Cc1ccco1 (stereo not given) | 7.38µM* | ? | -1.9 | ? | 0.9 | 10.4µM*
CC(C)(C)NCC(O)CON=C1c2ccccc2-c2ccccc21 (stereo not given) | ? | 10µM* | -4.8 | nt | -1.4 | ?
COc1ccc(CCNc2ncnc3c2[nH]c2cc(OC)c(OC)cc23)cc1OC | 1.85µM* | ? | -7.8 | ? | -1.1 | ?
CCN1CCN(C(=O)c2cc3c(s2)-c2c(C)cccc2OC3)CC1 | 0.2% | nt | 33.7* | nt | 29.1* | 98.1%
COc1ccccc1NC(=O)Cn1cnc2c(oc3nc4c(cc32)CCCC4)c1=O | ? | nt | -10.3 | nt | -1.9 | ?
CCOc1ccc(CNC(=S)NCc2ccc(OCC)cc2)cc1 | 7.4% | -17.0%[46.1 µM] | 9.1 | -22.4% | 11.4* | 18.5%
N#Cc1nc(-c2cccs2)oc1N1CCN(Cc2ccccc2)CC1 | 28.4% | ? | 22.3 | 5.3% | 16.1* | -18.0%
Cc1cc(C)c(S(=O)(=O)N2CCOC2CNC(=O)C(=O)NCCN2CCOCC2)c(C)c1 (stereo not given) | 14.5% | ? | -1.4 | 8.0% | -1.5 | ?
CCOc1ccc(-n2nnc3c(=O)n(CC(=O)c4ccccc4)cnc32)cc1 | 9.4% | nt | -8.7 | nt | 1.1 | 4.3%
Cc1cc(C)c(NC(=O)c2sc3nc(C)cc(C)c3c2N)c(C)c1 | nt | ? | nt | -22.9%[46.1 µM] | nt | nt
COc1ccccc1-c1cc(C(F)(F)F)nc(S(=O)(=O)CCCC(=O)NCc2ccc(F)cc2)n1 | 2.94µM* | ? | -25.5 | ? | 19.7* | ?
CCc1nc(SCc2ccc(OCC(C)C)cc2)n[nH]1 | 10.4µM* | 7.94µM* | 58.2* | ? | 31.6* | 45.2%
S=c1[nH]nc(-c2ccc3ccccc3n2)n1-c1ccccc1Cl | 11.7% | -2.3%[46.1 µM] | 10.7 | 5.8% | 4.8 | -1.4%
Cc1cc(C)nc(SCCCNCc2ccccc2)n1 | 5.9% | nt | -11.0 | nt | -3.0 | ?
COC(CNc1nc(SC)nc2sc3c(c12)CCN(C)C3)OC | 5.22µM* | -2.0%[46.1 µM] | -6.4 | -5.0% | -3.0 | ?
COC(=O)c1cccc(NC(=O)Nc2ccc(Cl)cc2)c1 | -41.2% | ? | 47.6* | -26.7% | 28.3* | 166.1%
C[C@]12C=CC(=O)C=C1CC[C@H]1[C@@H]3C[C@@H](O)[C@](O)(C(=O)CO)[C@@]3(C)C[C@H](O)[C@@]12F | -1.1% | ? | 3.3 | -2.7% | 1.1 | 16.1%
N#Cc1cc2c(nc1SCc1cccnc1)CCCCC2 | nt | -2.6% | 129.6* | 19.7% | 16.5 | ?
COC(=O)C1=C(C(=O)OC)[C@@H]2N(C)c3ccc(OC)cc3[C@@]23C[C@@H](C(=O)OC)N(C(=O)c2ccc(Br)cc2)C3=N1 | 68.0% | nt | -5.0 | nt | -1.4 | -9.7%
O=C(CCBr)Nc1cccc2cccnc12 | nt | nt | 4.1 | nt | 4.4 | nt
Nc1nc(SCc2ccc(F)cc2)ns1 | 3.2% | -4.7%[46.1 µM] | 69.5* | ? | 40.3* | -3.7%
O=[N+]([O-])c1ccc(COc2ccc(-c3[nH]ncc3-c3ccccc3)c(O)c2)cc1 | 6.57µM* | ? | -14.5 | ? | -1.9 | 13.1µM*
C=CCNC(=O)C1CC(=O)N(c2ccc(OCc3ccccc3Cl)cc2)C1 (stereo not given) | ? | ? | 33.2* | -3.2%[46.1 µM] | 33.3* | 36.6%
CC(C)c1cc(=O)n2[nH]c(N)nc2n1 | 18.2% | 4.4% | -0.9 | 13.1% | 10.9 | ?
SMILES | Pf growth 96h | Marburg entry inh | Shiga inhibitor | Lassa entry inh | CHX counter | Pf growth 48h
CCCC(=O)NC(c1cccs1)c1cc(Cl)c2cccnc2c1O (stereo not given) | ? | 3.55µM* | -11.8 | ? | -1.8 | 3.7µM*
CCOc1ccc(N(CC)C(=O)CCNC(=O)Cn2ccc3ccccc3c2=O)cc1 | ? | 9.1% | -22.2 | -9.8% | -5.1 | nt
CCN1CCN(c2ccc(Nc3ccnc4ccccc34)cc2)CC1 | ? | nt | nt | nt | nt | 0.657µM*
CCCCOc1ccccc1C1C(C(=O)OC)=CN(CC)C=C1C(=O)OC | 179.4% | -26.0% | -16.5 | -26.3% | -1.6 | ?
Cc1cccn2c(=O)c3cc(C(=O)NCc4ccco4)c(=N)n(C4CCCCC4)c3nc12 | 20.5% | ? | 28.4 | nt | -5.0 | 9.28µM*
COc1cc2nc(SCc3c(C)noc3C)n(CCC3=CCCCC3)c(=O)c2cc1OC | 1.65µM* | ? | -11.1 | ? | -2.5 | ?
